BoNT-A LC inh2: BoNT A light chain protease inhibition. multiplex microsphere protease substrate cleavage, flow cytometry. inhibition, % at 10 µM. 0.17% of 360,000 active. AID 588499; note: plate controls were buffer without enzyme for full effect and enzyme alone for no effect
Anthrax LF inh2: blocks Bacillus anthracis lethal factor protease | P15917 | multiplex microsphere protease cleavage assay, LF | inhibition, % at 10 µM | 0.12% of 360,000 active | AID 588501; note: plate controls were buffer without enzyme for full effect and enzyme alone for no effect
Target sequence (P15917 whole entry, looked up): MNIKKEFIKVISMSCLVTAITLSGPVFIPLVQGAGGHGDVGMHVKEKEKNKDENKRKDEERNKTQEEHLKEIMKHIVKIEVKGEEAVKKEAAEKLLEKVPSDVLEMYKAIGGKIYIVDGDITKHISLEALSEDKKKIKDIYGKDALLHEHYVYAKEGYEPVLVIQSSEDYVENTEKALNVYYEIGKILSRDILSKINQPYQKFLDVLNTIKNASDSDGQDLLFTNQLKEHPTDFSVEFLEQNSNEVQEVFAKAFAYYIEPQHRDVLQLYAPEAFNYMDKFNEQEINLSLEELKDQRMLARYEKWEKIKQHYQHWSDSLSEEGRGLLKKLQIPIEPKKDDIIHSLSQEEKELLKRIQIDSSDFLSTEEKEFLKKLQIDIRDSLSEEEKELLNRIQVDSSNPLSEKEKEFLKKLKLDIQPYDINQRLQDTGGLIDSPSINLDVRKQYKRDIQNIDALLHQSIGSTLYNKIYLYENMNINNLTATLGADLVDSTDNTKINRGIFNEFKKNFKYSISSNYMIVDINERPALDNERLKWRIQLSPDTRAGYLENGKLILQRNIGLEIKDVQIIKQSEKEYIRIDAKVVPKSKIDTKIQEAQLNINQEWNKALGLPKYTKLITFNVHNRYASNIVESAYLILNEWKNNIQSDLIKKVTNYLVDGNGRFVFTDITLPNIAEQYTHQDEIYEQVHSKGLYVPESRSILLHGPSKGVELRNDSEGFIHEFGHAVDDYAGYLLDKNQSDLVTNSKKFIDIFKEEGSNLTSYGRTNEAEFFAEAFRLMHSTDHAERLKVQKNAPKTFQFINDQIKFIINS
Vc quorum ag: induces V. cholerae light production without autoinducers | activation, % at 18.7 µM | V. cholerae BH1578 lux reporter, luminescence, 6 h | 0.16% of 350,000 active | AID 588436; in the data active = activation mostly above about 9.7%, no sharp cut-off; inconclusive = no clear call, values can overlap the other calls; inactive = mostly below about 3.7%
BoNT F protease: BoNT F light chain protease inhibition; Multiplex microsphere protease cleavage assay, flow cytometry; inhibition, % at 10 µM; 0.22% of 360,000 active; in the data active = inhibition above about 35%, passing the limit was not always enough; inconclusive = no clear call, values can overlap the other calls; note: plate controls were buffer without enzyme for full effect and enzyme alone for no effect
Autofluor counter: compound fluorescence in toxin protease inhibitor counterscreen; compound autofluorescence counterscreen, microsphere flow cytometry; stronger effect = higher value; fluorescence intensity (concentration not given with the values); 3.1% of 360,000 active; in the data active = fluorescence intensity above about 16000; inconclusive = no clear call, values can overlap the other calls
Active calls of the source: *; i = inactive; u = inconclusive; x = no result given. This is a sample that favours compounds with a hit; in the whole collection about 3.5% have one here. Cut-off read from the data, not from the text of the source, unless noted: active = inhibition above about 30%; inconclusive = no clear call, values can overlap the other calls; inactive = below that.

SMILES	BoNT-A LC inh2	Anthrax LF inh2	Vc quorum ag	BoNT F protease	Autofluor counter
CCc1cc(=O)oc2cc(OCC(=O)OC)c(Cl)cc12	u	-1	4	0	22235*
CN(C(=O)c1ccccc1NC(=O)C(F)(F)F)c1ccccc1	10	-6	0	10	19216*
Cc1cc(C)n(-c2nc3ccccc3nc2N2CCN(S(=O)(=O)c3ccc(F)c(C)c3)CC2)n1	24	11	-4	12	7375
Cc1[nH]c(C)c(S(=O)(=O)N2CCN(c3ccccc3F)CC2)c1C(=O)N1CCCC1	0	2	i	3	5262
O=C(OCC(=O)c1ccc[nH]1)c1ccc(F)c(S(=O)(=O)N2CCOCC2)c1	0	4	i	-10	3147
CC1CC(C)CN(C(C(=O)NC2CCCCC2)c2ccnc3ccccc23)C1 (configuration not stated)	0	-4	x	-4	6107
COCCNC(=O)c1noc2c1CCc1cc(OC)ccc1-2	-1	-1	0	-1	9948
COc1ccc(C(=O)NCC(=O)N2CCN(C(=O)c3ccco3)CC2)cc1[N+](=O)[O-]	0	-9	-1	0	4347
Cc1cc(C)c(C#N)c(N2CCN(Cc3ccccc3)CC2)n1	0	-3	0	-2	23816*
CCOc1ccc(NC(=O)COC(=O)Cn2cnnn2)cc1OCC	0	-1	i	-3	23264*
Cc1ccc(S(=O)(=O)N2CCC(C(=O)OCC(=O)N3CCC(C)CC3)CC2)cc1C	2	-4	i	-3	5375
CCOc1ccccc1NC(=O)c1ccc(F)c(S(=O)(=O)N2CCC3(CC2)OCCO3)c1	u	0	0	-6	17156*
S=c1[nH]nc(C2CC2c2ccc(Cl)cc2)n1-c1ccc(Cl)cc1 (configuration not stated)	0	0	0	3	1983
CC1(C)OC(=O)C(=NNc2ccccc2)C(=O)O1	0	-2	0	2	2107
CC(C)OC(=O)CSc1nnc2c3ccccc3n(C)c2n1	0	0	0	-2	2622
c1c[nH]c(CN2CCN(Cc3ncc[nH]3)CC2)n1	0	-4	i	-14	3804
COC(CNC(=O)[C@H](Cc1ccccc1)N1Cc2ccccc2C1=O)OC	-4	-4	0	-18	3705
Cc1ccc(N2C(=O)c3ccccc3C2=O)cc1	0	-1	0	3	4243
Cc1nn(C)cc1S(=O)(=O)Nc1ccc(C(F)(F)F)cc1	-1	-4	i	-3	6830
CSc1ccccc1NC(=O)Nc1ccccc1	u	-2	i	-8	25193*
O=C(COC(=O)c1ccc2ccccc2n1)Nc1ncc(C(F)(F)F)cc1Cl	-1	3	-1	2	22793*
Cc1ccc(-c2cn(S(=O)(=O)c3ccc(C)cc3)nc2N)cc1	-2	0	0	-5	24762*
CCOC(=O)Cn1cc(C=C2C(=O)N(C)C(=O)N(C)C2=O)c2ccccc21	-1	22	-1	40*	3338
O=C(CCC(=O)N1CCSc2ccccc21)NCCc1ccccc1	-1	-11	0	-9	4388
COc1cc(OC)nc(NC(=O)CS(=O)(=O)c2ccccc2)n1	0	-5	33*	-3	2349
SMILES	BoNT-A LC inh2	Anthrax LF inh2	Vc quorum ag	BoNT F protease	Autofluor counter
CC(NS(=O)(=O)c1ccc(CCC(=O)NCc2cccnc2)cc1)c1ccccc1 (configuration not stated)	0	0	0	-1	20378*
COc1ccccc1C(=O)Nc1ccc2oc(-c3ccc(F)cc3)nc2c1	-2	0	i	-1	17405*
CCOc1ccc(N2C(=O)c3cccnc3C2Nc2ccc(Cl)cc2)cc1 (configuration not stated)	2	0	0	1	21889*
CCN(CC)CCNC(=O)C(=O)Nc1cc2c3c(c1)CCC(=O)N3CCC2	0	0	-2	8	5399
O=C(Nc1ccon1)C(Sc1ccccc1)c1ccccc1 (configuration not stated)	u	-3	-1	1	23273*
Cc1cccc(OC(=O)N2CCOCC2)c1	-1	-3	i	0	24289*
CS(=O)(=O)N(CC(=O)NCCc1ccccc1)C1CCCCC1	5	0	0	7	18975*
Cc1cc2cc(CNC(=O)NC3CCCCC3)ccc2n1C	23	-107	0	-132	2076
COc1ccccc1N(CCC#N)C(=O)CSc1nc(-c2ccccc2)cn1N	-2	2	29*	-23	3190
COc1ccc(-c2nnn(CC(=O)N(CC(=O)NC3CCCC3)Cc3cccs3)n2)cc1OC	-2	-2	2	-5	24334*
O=C(CN1CCOCC1)Nc1cccc(Cl)c1Cl	u	1	i	-9	23826*
Cc1nn(-c2cc(N3CCCCC3)ccc2[N+](=O)[O-])c(=O)c2ccccc12	u	2	-3	0	21077*
Cc1ccc(-n2ncc3c(=O)n(Cc4cccnc4)cnc32)cc1	1	-3	-2	-3	19270*
CCOc1ccc(S(=O)(=O)N2CCN(S(=O)(=O)c3ccc(OCC)cc3)C(C)C2)cc1 (configuration not stated)	-2	-5	i	-2	17504*
O=C(NCc1cccnc1)c1cc(C2CCCCN2C(=O)OCCF)on1 (configuration not stated)	0	2	i	0	3910
COC(=O)C1=CN(c2ccc(F)cc2)C=C(C(=O)OC)C1c1ccc(O)cc1	-1	5	i	8	3179
O=C(CSc1ccccn1)Nc1ccc(Br)cn1	0	1	-2	1	2656
O=c1cc(C(F)(F)F)nc(-c2ccccc2)[nH]1	u	-1	i	2	21831*
CCCCNc1ccccc1C(=O)OCC(=O)Nc1ccc(S(N)(=O)=O)cc1	6	-12	i	11	17458*
CC(=NCCN1CCCCC1)c1c(O)[nH]c(=O)[nH]c1=O	-1	-1	i	-1	16267*
Cc1cc(C(=O)NCc2cccs2)c(C)o1	0	-3	i	-1	19810*
O=C(NN1C(=O)/C(=C/c2cccs2)SC1=S)c1cccnc1	0	-12	i	1	5764
CC1(C)CC(=O)C2=C(C1)OC(N)=C(C#N)C2C#Cc1ccccc1 (configuration not stated)	1	-2	i	6	2836
Cn1nc(-c2ccccc2)cc1NS(=O)(=O)c1ccc(C#N)cc1	x	x	i	x	x

Compound activity (PubChem BioAssay)
